# PubChem BioAssay AID485317 (Broad Institute, 2010)
# Values joined by “and” are separate entries in the source; they are usually repeats but may differ in a detail not shown here. Equal entries are not always repeated. In all, about 290,000 compounds went through this assay and about 11,000 (3.8%) were called active. This is one part of a sample in which actives are shown more often than they occur.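 Rule for the calls: active = mean replicate inhibition above about 79%, with every replicate also reaching it (limit read from the data); inconclusive = only one of the two criteria met; inactive = mean below limit and not every replicate reaching it.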 Some compounds were tested as several samples or in several runs, with calls that do not always agree.
# Molecular target: FAD-linked sulfhydryl oxidase ALR (Homo sapiens) (UniProt P55789)
# Sequence (P55789 whole entry, looked up): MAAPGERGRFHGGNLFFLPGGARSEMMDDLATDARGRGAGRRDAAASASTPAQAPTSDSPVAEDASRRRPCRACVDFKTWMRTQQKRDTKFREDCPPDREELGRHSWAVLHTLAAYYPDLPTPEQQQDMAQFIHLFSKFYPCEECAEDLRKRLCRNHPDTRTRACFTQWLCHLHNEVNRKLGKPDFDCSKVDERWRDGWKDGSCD
# Test: inhibitors of human ALR sulfhydryl oxidase, primary screen, biochemical, H2O2 detection, HRP-luminol luminescence, single point (AID 485317)
# Details: purified ALR, DTT oxidation, stronger effect = higher value, concentration not given here
row,Compound,inhibition
1,Cc1ccsc1C(=O)NC1CCCCC1C (configuration not stated),-1.25% (inactive)
2,CCCc1nc2ccccc2c(=O)n1/N=C/c1ccc(O)c(O)c1,98.6% (active)
3,CCOc1ccc(NS(=O)(=O)c2ccc(C(=O)NCC(c3ccccc3OC)N3CCCC3)cc2)cc1 (configuration not stated),0.447% (inactive)
4,CC(=O)Oc1cccc(N2C(=O)C3CC=C(Cl)CC3C2=O)c1 (configuration not stated),-19% (inactive)
5,CC1(C)C/C(=N/Nc2ccc([N+](=O)[O-])cc2[N+](=O)[O-])C(C)(C)O1,-14.3% (inactive)
6,O=C(c1cn(-c2ccccc2)nc1-c1cccnc1)N1CCN(S(=O)(=O)c2ccccc2F)CC1,-0.713% (inactive)
7,CC(C)c1ccc(/C=C/C(=O)NNC(=O)c2cccnc2)cc1,3.18% (inactive)
8,O=C(CSc1ccccn1)N1CCN(S(=O)(=O)c2ccc(Cl)cc2)CC1,-0.731% (inactive)
9,Cc1ccc(S(=O)(=O)N2CCN(C(=O)c3ccccc3-c3nc4ccccc4s3)CC2)c(C)c1,-15.3% (inactive)
10,O=C(CSc1ccccc1)Nc1cccc(S(=O)(=O)N2CCOCC2)c1,-1.29% (inactive)
11,Cc1cccc(C)c1Nc1nnc(SCC(=O)NCCCN2CCCC2=O)s1,3.02% (inactive)
12,COc1ccc2ccn(C)c2c1,7.82% (inactive)
13,CS(=O)(=O)c1ccc(C(=O)NNC(=O)c2cccs2)cc1,-4.92% (inactive)
14,CCC(=O)N1CCc2cc(S(=O)(=O)CCC(=O)N3CCN(c4ccccc4F)CC3)ccc21,5.15% (inactive)
15,COc1cccc(NC(=O)COC(=O)c2ccc3ccccc3n2)c1,-1.64% (inactive)
16,COc1ccc(C(=O)COC(=O)c2c(C)noc2C)cc1Cl,1.08% (inactive)
17,O=C(Cn1nc(Cc2cccnc2)c2ccccc2c1=O)NCC1CCCO1 (configuration not stated),98% (active)
18,Cc1noc(C)c1S(=O)(=O)N(C)C[C@H]1Oc2ccc(NC(=O)C3CCCCC3)cc2C(=O)N([C@H](C)CO)C[C@@H]1C,0.231% (inactive)
19,O=C(NNS(=O)(=O)c1c(F)cc(F)c(Cl)c1F)C12CC3CC(CC(C3)C1)C2,-7.91% (inactive)
20,COc1ccc(C2(C)ON(c3ccccc3C(F)(F)F)C2=O)cc1 (configuration not stated),1.44% (inactive)
21,Cc1cccc(NC(=O)CN2C(=O)CNC2=O)c1,-1.19% (inactive)
22,CCN(CC)S(=O)(=O)c1ccc(N2CCCC2)c(NC(=O)c2ccc([N+](=O)[O-])o2)c1,-36.7% (inactive)

row,Compound,inhibition
1,c1ccc(-c2cc(-c3ccccc3)[nH]n2)cc1,-15.4% (inactive)
2,Cc1ccc(N2CCN(c3ccc(C)cc3)C2c2ccccn2)cc1,86.9% (active)
3,O=[N+]([O-])c1ccc(S(=O)(=O)Nc2cccc(-c3ccc(N4CCCC4)nn3)c2)cc1,0.216% (inactive)
4,O=C(/C=C/c1ccc(F)cc1)NCCNC(=O)/C=C/c1ccc(F)cc1,-1.46% (inactive)
5,CCN1C(=O)[C@@H]2[C@@H](c3ccc(-c4cccc(Cl)c4)cc3)N3CCC[C@@]3(C(=O)OC)[C@@H]2C1=O,-0.179% (inactive)
6,COC(=O)/C=C/C(=O)NCc1ccco1,79.8% (active)
7,Cc1cc(O)ccc1-c1cnc2ccccc2n1,58% (inactive)
8,N#Cc1c(-c2ccc(F)cc2)nc(-c2ccccc2)[nH]c1=O,47.4% (inactive)
9,CCOC(=O)c1cc(C#N)c(N2CCCCC2)nc1-c1ccccc1,6.36% (inactive)
10,C[C@@H]1NC(=O)[C@@]2(C)[C@@H](c3ccccc3)[C@H]3COc4ccccc4[C@@H]3N2C1=O,0.598% (inactive)
11,CC(C)Cc1nc(N2CCOCC2)c(C#N)c2c1CCC2,-5.9% (inactive)
12,Cc1csc(NC(=O)CSc2nc(=O)cc(N)n2-c2ccc(F)cc2)n1,91.6% (active)
13,Cc1ccc(S(=O)(=O)N2C3C=CC(C3)C2C(=O)O)cc1 (configuration not stated),89.7% (active)
14,CCOc1ccc(-c2ccc(SCC(=O)N3CCOCC3)nn2)cc1,-5.59% (inactive)
15,CCc1nnc(NS(=O)(=O)c2ccc(NC(=S)NC(=O)c3cccs3)cc2)s1,63.2% (inactive)
16,CC(C)=C1SC(N2CCN(c3cccc(C)c3)CC2)=NC1=O,4.81% (inactive)
17,COc1ccc2cc(C3=CC(=O)C[C@H](c4ccc5c(c4)OCO5)C3)ccc2c1,0.243% (inactive)
18,O=C(CNC(=O)c1cccnc1)N/N=C/c1cc(Br)c(O)c(Br)c1,43.1% (inactive)
19,COc1ccccc1C(=O)NCC(=O)NCCSc1ccc(Br)cc1,-5.14% (inactive)
20,O=C(O)c1ccccc1CSc1nc2ccccc2s1,98.5% (active)
21,CCC1CO/C(=C(\C(=C(Cl)Cl)N2CCOCC2)[N+](=O)[O-])N1 (configuration not stated),81% (active)
22,Cc1cc(OCCCCOc2ccc(C#N)cc2)ccc1[N+](=O)[O-],3.02% (inactive)

row,Compound,inhibition
1,O=C(NCCc1ccc(C(F)(F)F)cc1)c1ccc2c(c1)OCO2,-2.72% (inactive)
2,Cc1cc(C)c(C)c(S(=O)(=O)Nc2cccnc2)c1C,-4.67% (inactive)
3,CCOC(=O)c1cc(C)nc(S(C)(=O)=O)c1C#N,15.5% (inactive)
4,CC12CCC(=O)N1C(C(=O)NCCN1C(=O)S/C(=C\c3ccccc3F)C1=O)CS2 (configuration not stated),-5.02% (inactive)
5,O=C(NCc1ccccc1)C1=C[C@@H](c2ccccc2)C[C@@H](OCCCCO)O1,-16.2% (inactive)
6,O=C(/C=C/c1ccc(Cl)cc1Cl)NCc1ccco1,-6.98% (inactive)
7,S=c1[nH]nc(-c2ccco2)n1/N=C/c1ccc(Br)s1,68.5% (inactive)
8,Cc1cc(C(=O)OCC(=O)Nc2ccccc2Cl)c(C)o1,-4% (inactive)
9,CCOc1ccc(C(C)=O)cc1COC(=O)CNC(=O)c1cccs1,-1.95% (inactive)
10,C[C@H](OC(=O)n1ccnc1)[C@@H]1O[C@@]2(C)CCC[C@@H]1O2,4.53% (inactive)
11,O=C(C1CC1)N1CCN=C1SCc1ccc(Cl)cc1,98.3% (active)
12,CC1(C)CC[C@]2(C(=O)O)CC[C@]3(C)C(=CCC4[C@@]5(C)CC[C@H](O)C(C)(C)C5[C@H](O)C[C@]43C)[C@@H]2C1 (some centres not stated),-9.76% (inactive)
13,CCC(O)CNc1nc(-n2nc(C)cc2C)nc2sc3c(c12)CC(C)(C)OC3 (configuration not stated),-2.25% (inactive)
14,O=C(CCc1[nH]c2ccccc2c1Sc1ccccc1)N(CCO)CCO,99% (active)
15,O=C1NC(c2cccc(Cl)c2)Nc2ccccc21 (configuration not stated),0.575% (inactive)
16,COc1ccc(C(=O)NC(=S)Nc2ccc(N3CCCC3)cc2)cc1OC,2.05% (inactive)
17,Cc1ccc(OCC(=O)NC(C)c2ccccc2)cc1C (configuration not stated),-10.2% (inactive)
18,CC(C)(C)OC(=O)C[C@@H]1C/C=C\C[C@@H](CC(=O)N[C@H](CO)Cc2ccccc2)C(=O)NC[C@@H](c2ccccc2)OC1=O,-0.924% (inactive)
19,COC(=O)N/N=C/c1ccc(/C=N/NC(=O)OC)cc1,-1.28% (inactive)
20,CCOC(=O)c1cc(-c2ccccc2C)n(Cc2cc(C)no2)n1,0.367% (inactive)
21,Cc1ccc2nc(SCC(=O)N3CC(C)OC(C)C3)nc(=O)n2c1 (configuration not stated),-0.878% (inactive)
22,CCN(CC)c1ccc(C2C3CCCCC3(O)CCN2CC(=O)Nc2ccccc2)cc1 (configuration not stated),97.5% (active)

row,Compound,inhibition
1,Cc1cc(C(=O)Nc2nnc(C3CC3)s2)c(C)s1,-0.2% (inactive)
2,O=C(Nc1cccc(F)c1)c1cc(-c2ccco2)nc2ccccc12,5.76% (inactive)
3,CCC(=O)N1c2ccc(S(=O)(=O)CCC(=O)N3CCN(c4ccccc4)CC3)cc2CC1C (configuration not stated),98.5% (active)
4,Nc1nnc(SCC(=O)Nc2ccc3nc(SCC(=O)Nc4ccccc4)sc3c2)s1,-42% (inactive)
5,Cc1ccnc(N2CCCC(C(=O)NC3CC3)C2)n1 (configuration not stated),1.74% (inactive)
6,CC(C)(C)c1ccc(C(=O)NCc2ccco2)cc1,1.34% (inactive)
7,COC(=O)c1[nH]c2ccccc2c1NC(=O)CN1CCCc2ccccc21,-3.93% (inactive)
8,O=C(Cn1c[n+](CC(=O)c2ccc([N+](=O)[O-])cc2)cn1)c1ccc([N+](=O)[O-])cc1,-22% (inactive) and 98.8% (active)
9,Cc1cc(O)ccc1NC1=CC(=O)CC(C)(C)C1,92.3% (active)
10,O=C1NC[C@@H](c2ccccc2)OC(=O)[C@H](Cc2ccc(F)cc2)CC/C=C/C[C@H]1CC(=O)N(CCO)Cc1ccccc1,-7.53% (inactive)
11,CCC(=O)NNc1cc(=O)c2c(=O)n(C)c(=O)n(C)c2[nH]1,-4.74% (inactive)
12,CC(=O)c1c(C)[nH]c(C(=O)CN2C(=O)NC(C)(C)C2=O)c1C,0.194% (inactive)
13,COc1cc(N=Cc2c(O)[nH]c3ccccc23)cc(OC)c1OC,96.6% (active)
14,Cc1ccc(N2C(=O)C3C(c4ccccc4)(C2=O)C3(c2ccccc2)c2ccccc2)cc1 (configuration not stated),-4.39% (inactive)
15,Oc1c(C(c2cccs2)N2CCN(c3ccc(F)cc3)CC2)sc2ncnn12 (configuration not stated),95.5% (active)
16,CC(=O)c1cccc(OCC(=O)OCC(=O)Nc2cc(S(=O)(=O)N3CCCCC3)ccc2C)c1,-1.77% (inactive)
17,CCOc1ccc(/C=N/NC(=O)CSc2ccccn2)cc1O,98.9% (active)
18,CCCCn1c(N)c(N(CC(C)C)C(=O)CN(C)S(=O)(=O)c2ccc(F)cc2)c(=O)[nH]c1=O,-15.2% (inactive)
19,COc1ccccc1CCNC(=O)C(=O)NCCC1CCCCN1S(=O)(=O)c1cccs1 (configuration not stated),-56.8% (inactive)
20,Cc1ccc(C(=O)N/C(=C/c2cccs2)C(=O)NCC2CCCO2)cc1 (configuration not stated),-0.67% (inactive)
21,c1ccc(Nc2n[nH]nc2-c2ccccc2)cc1,100% (active)
